# RBX1-CUL1 inh – inhibitors of human ROC1-CUL1 ubiquitin ligase activity | P62877+Q13616 | in vitro K48 di-Ub FRET, acceptor:donor ratio, 45 min | inhibition, % at 10 µM | hit rate 0.6% among 140,000; in the data active = inhibition above about 25%
# Target sequence (P62877 whole entry, looked up): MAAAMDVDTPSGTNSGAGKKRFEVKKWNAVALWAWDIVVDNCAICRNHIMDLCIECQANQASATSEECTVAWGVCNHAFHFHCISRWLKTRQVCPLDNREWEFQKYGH
# Target sequence (Q13616 whole entry, looked up): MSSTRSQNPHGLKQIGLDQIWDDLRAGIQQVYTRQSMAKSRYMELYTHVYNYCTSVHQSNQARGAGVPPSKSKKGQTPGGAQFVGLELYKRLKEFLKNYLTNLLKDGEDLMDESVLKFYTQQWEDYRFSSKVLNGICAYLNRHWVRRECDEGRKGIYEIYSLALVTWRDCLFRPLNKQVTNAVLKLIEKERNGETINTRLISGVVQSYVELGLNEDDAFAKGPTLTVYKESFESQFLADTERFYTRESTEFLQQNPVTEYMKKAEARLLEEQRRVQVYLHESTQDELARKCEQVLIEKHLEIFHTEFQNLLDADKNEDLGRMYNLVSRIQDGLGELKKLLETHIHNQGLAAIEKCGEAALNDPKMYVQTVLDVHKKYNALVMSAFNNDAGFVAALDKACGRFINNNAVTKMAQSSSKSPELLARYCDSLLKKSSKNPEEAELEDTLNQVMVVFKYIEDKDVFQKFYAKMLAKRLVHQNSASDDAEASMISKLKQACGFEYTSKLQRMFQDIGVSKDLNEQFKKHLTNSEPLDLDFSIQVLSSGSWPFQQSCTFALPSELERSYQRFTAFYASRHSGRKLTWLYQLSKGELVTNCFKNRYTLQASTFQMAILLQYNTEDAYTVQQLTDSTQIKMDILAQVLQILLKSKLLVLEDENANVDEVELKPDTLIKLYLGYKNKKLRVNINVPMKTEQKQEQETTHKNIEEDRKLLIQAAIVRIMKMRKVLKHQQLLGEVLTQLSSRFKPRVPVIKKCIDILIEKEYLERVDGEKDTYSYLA
# Starred values were filed as active, the others as inactive. Only a selection was taken, and hits are over-represented in it overall.
SMILES,RBX1-CUL1 inh
CCOc1cc(C(c2c(C)[nH][nH]c2=O)c2c(C)[nH][nH]c2=O)cc(Br)c1OCc1cccc2ccccc12,26*
C=CCOc1c(Br)cc(CNc2nccs2)cc1OCC,10
COc1cc(CN2CCC(N3CCCC3)CC2)ccc1OCC(O)CN(C)C(C)C (configuration not stated),-11
CCCCC1C(=O)c2cccc3c2N(CCC3)C1=O (configuration not stated),-12
COc1cc(CNC(C)(C)CO)cc(Cl)c1OCC(=O)NC(C)(C)C,-8
Cc1cc(/C=C2\C(=O)NC(=S)N(c3ccc(Cl)cc3)C2=O)c(C)n1-c1ccc(Cl)cc1,-3
COc1ccc(-c2ccc3c(N)c(C(=O)Nc4ccccc4C)sc3n2)cc1OC,9
O=S(=O)(c1c(F)c(F)c(F)c(F)c1F)C(F)F,103*
N#Cc1c(-c2ccccc2)cc(-c2cccs2)nc1SCCN1CCOCC1,0
CCOC(=O)C1C(C)=Nn2c1nnc(C)c2=O (configuration not stated),-7
Cc1cccc(OCCCOc2c(Cl)cc(Cl)cc2/C=C2\C(=O)NN(c3ccccc3)C2=O)c1,7
Cc1cn2c3c(=O)n(CCCO)c(=O)n(C)c3nc2n1-c1cccc(Cl)c1,7
O=C(O)c1cccnc1SCc1c(F)c(F)c(F)c(F)c1F,13
COC(=O)c1c(S(=O)(=O)Nc2ccc3c(c2)CCC3)sc2c1CCN(C(=O)CC1CC1)C2,1
COC(=O)/C(=C1/C(=O)N(c2ccccc2)N=C1C)C(F)(F)F,39*
COC1C=CCC(C#N)(c2ccccc2)C1(C#N)C#N (configuration not stated),-2
COc1cc(C2c3c(n[nH]c3-c3ccccc3)OC(=N)C2C#N)ccc1OC1CCCC1 (configuration not stated),-1
C=CCN1C(=O)N=C(Cc2ccc(-c3cccc(Br)c3)o2)C1=O,-1
CCN(CC)c1ccc(/C=C2\N=C(c3ccccc3)OC2=O)cc1,32*
Cc1ccc(CNC(=O)c2cc(-c3ccc(C)o3)nc3ccccc23)cc1,8
Cc1cc(/C=C2/C(=O)NC(=S)N(c3cccc(F)c3)C2=O)c(C)n1-c1ccccc1,14
N#C/C(=N\Nc1c(Cl)cc(Cl)cc1Cl)C(=O)c1ccccc1,-10
CC(=O)N1/C(=C/c2ccc(O)cc2)C(=O)c2ccccc21,60*
O=C(Oc1ccc(S(=O)(=O)O)cc1C(=O)O)c1ccc(=O)oc1,5
CSc1cccc(NC(=O)CSc2nnc(COc3c(C)cccc3C)n2C)c1,3
SMILES,RBX1-CUL1 inh
CC(=O)N=C1CC(=NS(=O)(=O)c2ccc(C)cc2)CC(=NC(C)=O)C1=O,-1
CN(C(=O)Cn1nnnc1CN1CCOCC1)C1CCCc2ccccc21 (configuration not stated),-8
CCOC(=O)c1ccc(N2NC(=O)/C(=C/c3ccc(OC(=O)c4cccs4)c(OC)c3)C2=O)cc1,24
Cc1cc(CC(Nc2ccccc2)c2ccccc2)on1 (configuration not stated),-6
Cc1ccc(S(=O)(=O)N=C2Cc3ccccc3N2C)cc1,27*
CCc1ccc(C)c(OC(=O)c2ccc(C)cc2)c1,-7
COc1ccc(N2CCN(S(=O)(=O)c3ccc(Oc4ccccc4Cl)cc3)CC2)cc1,1
CCCCN1C(=O)/C(=C/c2ccc3c(c2)OCO3)C(=O)N(Cc2ccco2)C1=S,101*
Cc1ccc(Nc2nc(Nc3ccc(C)c(C)c3)nc(N3CCOCC3)n2)cc1C,-4
O=C1/C(=C\c2ccc(-c3ccc(Cl)c(Cl)c3)o2)SC(=Nc2ccccc2)N1Cc1ccco1,1
Cc1cc(C)c([N+](=O)[O-])cc1C(=O)O,1
O=C1C(Cc2cc(Br)cc(Br)c2O)=NC(=S)N1c1ccc(Cl)cc1,100*
N#C/C(=C/c1ccc([N+](=O)[O-])o1)C(=O)O,73*
CCOC(=O)C1=C(C)N=c2s/c(=C\c3cc(Br)c(O)c(OC)c3)c(=O)n2C1c1ccc(OC)cc1 (configuration not stated),53*
O=C1NC(=S)S/C1=C/c1ccccn1,-4
CC1=NN(c2ccccc2)C(=O)C1N=Nc1cc(Cl)ccc1C(F)(F)F (configuration not stated),-7
CC1=NN(c2ccc(F)cc2)C(=O)C1=Cc1c(O)n(-c2ccccc2)c(=S)n(-c2ccccc2)c1=O,0
C/C(=N\N1CCN(C2c3ccccc3-c3ccccc32)CC1)c1ccc(F)cc1,1
Cc1ccc(NC(=O)CSc2nnc(-c3cccc(NC(=O)c4ccc(C)cc4)c3)n2C)cc1,-4
CC(=O)Nc1nc(C(C)(C)C)cs1,3
CC(C)C(=O)Nc1ccc(C(=O)Nc2ccccc2C(F)(F)F)cc1,2
CCOc1cc(/C=C2\C(=O)NN(c3ccccc3)C2=O)ccc1OCc1ccccc1C,10
N#C/C(=C\c1ccccc1)S(=O)(=O)c1ccccc1,0
O=C(/C=C/c1ccco1)NCc1cccc(CNC(=O)/C=C/c2ccco2)c1,97*
CCOc1cc(/C=C2\C(=O)NN(c3ccccc3)C2=O)cc(Br)c1OCCCOc1ccc(C)cc1,17
SMILES,RBX1-CUL1 inh
O=C1Oc2ccccc2C(=O)C1C(c1ccc(F)cc1)C1C(=O)Oc2ccccc2C1=O (configuration not stated),0
COC(=O)c1cccc(-c2ccc(/C=C3/C(=O)NN(c4ccc(Br)cc4)C3=O)o2)c1,-4
COc1cc(/C=C2/C(=O)NN(c3ccccc3)C2=O)ccc1OCC(=O)Nc1cccc(C)c1,-2
CN(Cc1cccnc1)C(=O)c1coc(CN2CCN(Cc3ccccc3)CC2)n1,-1
C=CCOc1c(Br)cc(CNC(C)(C)C)cc1OCC,66*
CC(=O)c1ccccc1-c1ccccc1C(C)=O,13
CCOC(=O)c1c(NC(=O)c2cnn3c(C(F)(F)F)cc(-c4ccco4)nc23)sc2c1CCCC2,-3
NCCNc1nc(-c2cccc(Br)c2)nnc1-c1ccccc1,54*
CCN=C1CC=C(Br)C=C(C(=O)/C=C/c2ccc(OC)c(OC)c2)C1=O,-6
CCCCCCN1C(=O)C2=C(c3cc(O)cc(O)c3)N(CCCCCC)C(=O)C2=C1c1cc(O)cc(O)c1,46*
Cc1nnc(N2C(=O)C(=O)C(C(=O)c3cc4ccccc4o3)C2c2cccc(Oc3ccccc3)c2)s1 (configuration not stated),35*
COc1cc(NCCCCCCCN)c2ncccc2c1,-3
O=C1NN(c2ccc(I)cc2)C(=O)/C1=C\c1cc(Br)ccc1O,29*
Clc1ccccc1COc1cccc(/C=N/Nc2nc(N3CCOCC3)nc(N3CCOCC3)n2)c1,1
CCOc1ccc(C2C(C(=O)c3cc4ccccc4o3)C(=O)C(=O)N2c2nnc(SCc3ccccc3F)s2)cc1OC (configuration not stated),2
Cc1ccc2c(c1)C(=O)C(C(c1ccccc1Cl)C1C(=O)Oc3ccc(C)cc3C1=O)C(=O)O2 (configuration not stated),63*
CCOC(=O)N1CCC(N2CCCC(CNC(=O)CCc3ccccc3)C2)CC1 (configuration not stated),-3
COc1ccc(-c2oc3ccccc3c(=O)c2OS(=O)(=O)c2cc(OC)ccc2OC)cc1,1
CCOC(=O)c1c(C)sc(-c2c(-c3ccccc3)[nH]c3[nH]c(=O)[nH]c(=O)c23)c1O,-1
Cc1cccc(NC(=O)CN2C(=O)S/C(=C\c3cccn3-c3cccc(C(=O)O)c3)C2=O)c1,10
Cc1cccc2oc3ccccc3c(=O)c12,0
COc1ccc(C(=O)Oc2ccc(C(c3c(C)[nH][nH]c3=O)c3c(C)[nH][nH]c3=O)cc2OC)cc1,13
COc1cc(C2C3=C(CC(C)(C)CC3=O)N(c3ccccc3)C3=C2C(=O)CC(C)(C)C3)ccc1O,-9
COc1ccc(-c2c3c(nc4sc5c(=S)nc[nH]c5c24)CCCC3)cc1,3
COc1ccc(OC)c2c1C(=O)c1ccccc1-2,-1
CN(Cc1nccs1)c1nc2nonc2nc1N1CCCCC1,-6
O=C(Nc1ccc2nc(SCC(=O)N3CCOCC3)sc2c1)c1cccc(Cl)c1,58*
Nc1ccc(/C=C\c2ccc(-n3nc4ccc5c(S(=O)(=O)O)cccc5c4n3)cc2S(=O)(=O)O)c(S(=O)(=O)O)c1,68*
O=C1CCCCC(C(Nc2ccc(Br)cc2)c2ccccc2)N1 (configuration not stated),-9
Cc1ccc(C(=O)NC2(C(F)(F)F)C(=O)N=C3C2C(=O)NC(=O)N3CCc2ccccc2)cc1 (configuration not stated),5
